Data taken from the supplement of paper PMC3414501.
Structures can show the parent of a compound that is named as a salt.

System: S. cerevisiae AD1-9 (efflux-pump deficient), vegetative growth in YPD
Experiment: growth sensitivity score (doubling time z-score vs DMSO controls); higher = slower growth, strongly negative scores also mark growth inhibition (complete suppression), active = hit call of the paper; in the data active = 2 or more and inactive = the rest
Summary of the method: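 Saccharomyces cerevisiae strains BY4741 and AD1-9 were seeded in rich medium in microtiter plates at an OD600 of 0.065. Compounds were added at a 1:100 dilution of DMSO stock. Optical density was read every 15 min for 24 hours on a Tecan GENios reader. Average doubling time was the time taken to reach a set generation point divided by generation number, and the growth sensitivity score was (compound mean − DMSO-control mean)/DMSO-control SD, using eight DMSO controls per experiment.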

Structure (SMILES) | growth sensitivity score
CC[C@H](C)C(=O)O[C@H]1C[C@H](O)C=C2C=C[C@H](C)[C@H](CC[C@@H](O)C[C@@H](O)CC(=O)O)[C@H]21 [Pravastatin sodium] (stock concentration (mM, diluted 1:100): 9.5) | 13.6 (active)
CC(CCCCC(=O)Nc1ccc(C(F)(F)F)cc1)NCCc1cnc[nH]1 (configuration not stated) (stock concentration (mM, diluted 1:100): 10) | 1.41 (inactive)
CC(C)OC(=O)CCC/C=C\C[C@@H]1[C@@H](CC[C@@H](O)CCc2ccccc2)[C@H](O)C[C@@H]1O [Latanoprost] (stock concentration (mM, diluted 1:100): 10.3) | 125 (active)
O=C(c1ccc(F)cc1)C1CCN(CCn2c(=S)[nH]c3ccccc3c2=O)CC1 [Altanserin] (stock concentration (mM, diluted 1:100): 10) | -0.28 (inactive)
O=C1C(c2c(O)[nH]c3ccccc23)=Nc2ccccc21 [Indarubicin] (stock concentration (mM, diluted 1:100): 10) | -1.23 (inactive)
CCCCN1CCCC1CNC(=O)c1cc(C#N)c2ccccc2c1OC (configuration not stated) [Nafadotride] (stock concentration (mM, diluted 1:100): 10) | -2.8
CCOC(=O)c1ccc(OC(=O)CCCCCNC(=N)N)cc1 [Gabexate mesylate] (stock concentration (mM, diluted 1:100): 7.7) | 10.8 (active)
COc1cc(C(=O)NC2CCCNC2)cc(OC)c1OC (configuration not stated) [Troxipide] (stock concentration (mM, diluted 1:100): 10.1) | -0.49 (inactive)
NC[C@H]1CC[C@H](C(=O)Oc2ccc(CCC(=O)O)cc2)CC1 [Cetraxate hydrochloride] (stock concentration (mM, diluted 1:100): 9) | -0.24 (inactive)
O=C(O)/C=C/c1ccc(Cn2ccnc2)cc1 [Ozagrel hydrochloride] (stock concentration (mM, diluted 1:100): 8.6) | 0.64 (inactive)
Nc1ccc2cn[nH]c2c1 [6-Aminoindazole] (stock concentration (mM, diluted 1:100): 10) | -1.63 (inactive)
CCN(CC)CC1CCCCN1CC(=O)N1c2ccccc2C(=O)Nc2cccnc21 (configuration not stated) [Otenzepad] (stock concentration (mM, diluted 1:100): 10) | -1.89 (inactive)
COc1cc2nc(N3CCN(C(=O)c4ccco4)CC3)nc(N)c2cc1OC [Prazosin] (stock concentration (mM, diluted 1:100): 10) | 2.31 (active)
CN1C2CCCC1CC(NC(=O)c1nn(C)c3ccccc13)C2 (configuration not stated) [Granisetron hydrochloride] (stock concentration (mM, diluted 1:100): 9) | -1.22 (inactive)
COc1cc(C)c(Cc2cnc(N)nc2N)cc1OC [Ormetoprim] (stock concentration (mM, diluted 1:100): 10) | -2.46
Nc1nc2ccc(OC(F)(F)F)cc2s1 [Riluzole] (stock concentration (mM, diluted 1:100): 9.9) | 15.4 (active)
O=C(O[C@H]1[C@H](Oc2ccccc2COC(=O)C2(O)C=CCCC2=O)O[C@H](CO)[C@@H](O)[C@@H]1O)c1ccccc1 (some centres not stated) [Tremulacin] (stock concentration (mM, diluted 1:100): 10) | -1.16 (inactive)
O=c1[nH]c(=O)n(C2CCCO2)cc1F (configuration not stated) [Ftorafur] (stock concentration (mM, diluted 1:100): 10) | -0.92 (inactive)
OCc1cccnc1 [3-Pyridinemethanol] (stock concentration (mM, diluted 1:100): 10) | 0.78 (inactive)
CC(Cc1ccccc1)(NC(=O)CN)c1ccccc1 (configuration not stated) [Remacemide] (stock concentration (mM, diluted 1:100): 10) | 4.61 (active)
CC(C)(C)C(O)/C=C/c1ccc2c(c1)OCO2 (configuration not stated) [Stiripentol] (stock concentration (mM, diluted 1:100): 10) | 5.27 (active)
CCOC(=O)O[C@]1(C(=O)OCCl)CC[C@H]2[C@@H]3CCC4=CC(=O)C=C[C@]4(C)[C@H]3[C@@H](O)C[C@@]21C [Loteprednol etabonate] (stock concentration (mM, diluted 1:100): 10) | 5.74 (active)
